The values that follow come from PubChem BioAssay (EPA / NIEHS).

In general, AC50 refers to the midpoint of the concentration-response curve, whichever way the signal moves.

Read-out in assay [1]: Human Leukocyte Antigen - DR isotype (HLADR), HLA-DRA (gene 3122)
The assay can be described thus: BSK_CASM3C_HLADR: BioMAP Diversity Plus: CASM3C Assay for Human Leukocyte Antigen - DR isotype (HLADR) Biomarker Activity (AID 2283043).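 Also: cell-surface HLA-DR protein level quantified by ELISA.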 The conditions noted are these: primary human coronary artery smooth muscle cells; actives raise or lower the signal.

Read-out in assay [2]: Macrophage colony-stimulating factor (MCSF), CSF1 (gene 1435)
The assay can be described thus: BSK_CASM3C_MCSF: BioMAP Diversity Plus: CASM3C Assay for Macrophage colony-stimulating factor (MCSF) Biomarker Activity (AID 2283044).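 Also: M-CSF protein amount quantified by ELISA after 24 h exposure.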 The settings on record: primary human coronary artery smooth muscle cells; actives raise or lower the signal.

Read-out in assay [3]: Low-density lipoprotein receptor (LDLR), LDLR (gene 3949)
The assay can be described thus: BSK_CASM3C_LDLR: BioMAP Diversity Plus: CASM3C Assay for Low-density lipoprotein receptor (LDLR) Biomarker Activity (AID 2283045).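 Also: LDLR protein level on the cell surface quantified by ELISA.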 The settings on record: primary human coronary artery smooth muscle cells; actives raise or lower the signal.

Read-out in assay [4]: Monocyte Chemoattractant Protein-1 (MCP1), CCL2 (gene 6347)
The experiment in a line: BSK_CASM3C_MCP1: BioMAP Diversity Plus: CASM3C Assay for Monocyte Chemoattractant Protein-1 (MCP1) Biomarker Activity (AID 2283046).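 Also: MCP-1 level quantified by ELISA 24 h after dosing.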 The conditions noted are these: primary human coronary artery smooth muscle cells; actives raise or lower the signal.

Assay [5] is described as follows: BSK_CASM3C_Proliferation: Cell Proliferation Assessment in the BioMAP Diversity Plus: CASM3C Assay (AID 2283047).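 Also: sulforhodamine B total protein stain as relative cell number at 560 nm; sub-confluent cells exposed 48 h before staining; fitted both ways against DMSO so gain or loss of cell number.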 The conditions noted are these: primary human coronary artery smooth muscle cells.
Read-out in assay [6]: Monokine induced gamma interferon (MIG), CXCL9 (gene 4283)
The assay can be described thus: BSK_CASM3C_MIG: BioMAP Diversity Plus: CASM3C Assay for Monokine induced gamma interferon (MIG) Biomarker Activity (AID 2283048).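 Also: MIG protein level measured by ELISA.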 The conditions noted are these: primary human coronary artery smooth muscle cells; actives raise or lower the signal.

Read-out in assay [7]: serum amyloid A (SAA), SAA1 (gene 6288)
The assay can be described thus: BSK_CASM3C_SAA: BioMAP Diversity Plus: CASM3C Assay for serum amyloid A (SAA) Biomarker Activity (AID 2283049).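 Also: SAA protein level quantified by ELISA.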 The conditions noted are these: primary human coronary artery smooth muscle cells; actives raise or lower the signal.

Assay [8] is described as follows: BSK_CASM3C_SRB: Viability Assessment in the BioMAP Diversity Plus: CASM3C Assay (AID 2283050).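 Also: total protein by SRB staining as cytotoxicity measure in parallel cultures; cells exposed to compound for 24 h.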 The settings on record: primary human coronary artery smooth muscle cells.
Read-out in assay [9]: Thrombomodulin, THBD (gene 7056)
The assay can be described thus: BSK_CASM3C_Thrombomodulin: BioMAP Diversity Plus: CASM3C Assay for Thrombomodulin Biomarker Activity (AID 2283051).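 Also: thrombomodulin protein level measured by ELISA 24 h after dosing.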 The settings on record: primary human coronary artery smooth muscle cells; actives raise or lower the signal.

Read-out in assay [10]: Tissue Factor, F3 (gene 2152)
The experiment in a line: BSK_CASM3C_TissueFactor: BioMAP Diversity Plus: CASM3C Assay for Tissue Factor Biomarker Activity (AID 2283052).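 Also: cell surface tissue factor protein level read by ELISA.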 The conditions noted are these: primary human coronary artery smooth muscle cells; actives raise or lower the signal.

Activity calls are given as the source filed them. The calls were made as follows: active = hit-call score of the fitted dose curve at least 0.9, where 1 is the maximum; inactive = score below 0.9.

`CCOC(=O)CCN(SN(C)C(=O)Oc1cccc2c1OC(C)(C)C2)C(C)C`: the AC50 in assay [1] is 12.2 µM (active); in [2] it was 20 µM (active); in [5], 20 µM (active); in assay [10], 8.62 µM (active). Besides, the result in assay [3], in assay [4], in assay [6], in assay [7], in [8] and in [9] was inactive.
On to `Cc1cc(Cl)ccc1OC(C)C(=O)O` (stereo not given), for which the outcome in assay [1], in assay [2], in [3], in assay [4], in assay [5] and in [6] was inactive. Further, the outcome in assay [7], in assay [8], in [9] and in [10] was inactive.
With `Cc1cc(C)cc(C)c1`, the result in assay [1], in assay [2], in [3], in assay [4], in assay [5] and in [6] was inactive. Besides, the result in assay [7], in [8], in [9] and in [10] was inactive.
As to `CC(C)(C)c1ccccc1O`, the outcome in assay [1], in [2], in [3], in assay [4], in [5] and in assay [6] was inactive. In addition, the outcome in assay [7], in [8], in assay [9] and in [10] was inactive.
With `Cc1cc(Cl)ccc1N`, the result in assay [1], in assay [2], in assay [3], in assay [4], in assay [5] and in [6] was inactive. Further, the result in [7], in [8], in assay [9] and in assay [10] was inactive.
Regarding `CC(C)=CC1C(C(=O)OCc2cccc(Oc3ccccc3)c2)C1(C)C` (stereo not given), the values for the AC50 in [1], in [9] and in assay [10] were 20 µM (active), 10.4 µM (active) and 9.79 µM (active), respectively. Further, the result in assay [2], in assay [3], in assay [4], in assay [5], in assay [6] and in assay [7] was inactive. Moreover, in assay [8], the outcome was inactive.
On to `Clc1cccc(Cl)c1Cl`, for which the outcome in assay [1], in assay [2], in assay [3], in assay [4], in assay [5] and in [6] was inactive. The outcome in [7], in assay [8], in assay [9] and in [10] was inactive.
In the case of `O=[N+]([O-])c1ccc(Nc2ccccc2)cc1`, the result in assay [1], in [2], in assay [3], in assay [4], in assay [5] and in assay [6] was inactive. The outcome in [7], in [8], in assay [9] and in [10] was inactive.
As to `c1ccc(-c2cccc(-c3ccccc3)c2)cc1`, the outcome in [1], in [2], in assay [3], in [4], in [5] and in assay [6] was inactive. The result in assay [7] and in [10] was inactive. The AC50 is 33.5 µM (active) in assay [8] and 20 µM (active) in assay [9].
As to `O=C(N[C@H]1CN2CCC1CC2)c1ccc2c(c1)OCCO2`, the result in assay [1], in assay [2], in [3], in assay [4], in [5] and in [6] was inactive. The result in [7], in assay [8], in assay [9] and in [10] was inactive.
Turning to `OC(Cc1ccccc1Cl)(Cn1[nH]cnc1=S)C1(Cl)CC1` (stereo not given), the AC50 is 26.7 µM (active) in assay [1]; 3.97 µM (active) in assay [3]; 5.29 µM (active) in [7]; 31.4 µM (active) in assay [8]; 15.3 µM (active) in assay [10]. In addition, the result in assay [2], in assay [4], in assay [5], in [6] and in [9] was inactive.
Consider `Oc1c(Br)cc(Br)cc1Br`, for which the outcome in assay [1], in [2], in [3], in [4], in [5] and in [6] was inactive. Besides, the outcome in assay [7], in [8], in assay [9] and in [10] was inactive.
For the compound `Oc1ccc(Cc2ccc(O)cc2)cc1`, the outcome in assay [1], in assay [2], in [3], in assay [4], in [5] and in [6] was inactive. For the same compound, the result in [7], in assay [8], in assay [9] and in assay [10] was inactive.
For the compound `CCOC(=O)CC(=O)CCl`, the AC50 in assay [1] was 8.67 µM (active); in assay [2], 20 µM (active); in [5], 26.3 µM (active); in assay [6], 31.6 µM (active); in assay [8] it was 25.7 µM (active); in assay [10], 14 µM (active). The result in assay [3], in [4], in [7] and in [9] was inactive.
In the case of `COc1ccccc1N`, the result in assay [1], in assay [2], in assay [3], in assay [4], in assay [5] and in assay [6] was inactive. The result in [7], in assay [8], in assay [9] and in assay [10] was inactive.
`CC(C=O)Cc1ccc2c(c1)OCO2` (stereo not given): the outcome in assay [1], in assay [2], in assay [3], in assay [4], in assay [5] and in [6] was inactive. Moreover, the result in assay [7], in assay [8], in assay [9] and in assay [10] was inactive.
`CCCCOC(=O)COC(=O)c1ccccc1C(=O)OCCCC`: the result in [1], in assay [2], in assay [3], in [4], in assay [5] and in assay [6] was inactive. Also, the outcome in [7], in assay [8], in assay [9] and in [10] was inactive.
